# A selection: hits, their analogues and other compounds. The true share with any hit is near 1%.
# ugtP null kill – compounds lethal to S. aureus RN4220 ugtP deletion mutant | growth inhibition, % (test concentration not listed) | actives 0.54% (n = 330,000) | AID 1259309 | OD600 growth, 16 h; in the data active = growth inhibition above about 68%;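 note: plate controls were untreated wells for no effect and antibiotic for full effect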
# RN4220 kill – kills Staphylococcus aureus RN4220; S. aureus RN4220 growth, OD600, 16 h; inhibition, % (no concentration beside the values); actives 0.33% (n = 330,000); in the data active = inhibition above about 85%;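 note: plate controls were untreated cells for no effect and reference antibiotic for full effect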
# SSB-PriA inh – K. pneumoniae PriA-SSBct interaction inhibition; actives 0.6% (n = 430,000); AlphaScreen SSBct-PriA binding, biotinylated peptide; inhibition, % at 33 µM; AID 1272365; in the data active = inhibition mostly above about 37%, no sharp cut-off; inactive = mostly below about 20%;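 note: plate controls were negative control peptide for no effect and reference peptide for full effect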
# The depositor's hits bear a star; . = not tested or not shown; + = active, no number; ! = not confirmed by another sample.
SMILES,ugtP null kill,RN4220 kill,SSB-PriA inh
CSc1ccccc1C(=O)NCCn1ccnc1-c1ncccn1,.,.,97*
O=C(Cc1ccccc1)NCc1nnc(SCC(=O)Nc2ccccc2C(F)(F)F)n1-c1cccc(Cl)c1,.,.,3
O=C(Nc1cccc(-c2ccc3nncn3n2)c1)c1cccc([N+](=O)[O-])c1,.,.,1
CCC[C@@H](CN1CCC[C@H]1CN1C(N)=NC[C@H]1C(C)C)N1C[C@@H](Cc2ccccc2)N(CCCC2CCCC2)C1=N,101*,100*,2
O=C(O)CCCN1C(=O)/C(=C/c2cn(-c3ccccc3)nc2-c2cccs2)SC1=S,83*,50,21
COc1ccc(NCc2nn(CC(=O)c3ccc(Br)cc3)c3[n+]2CCCCC3)cc1,2,1,12
CCn1c2ccccc2c2cc(C3N(c4ccccc4)CCN3c3ccccc3)ccc21,.,.,-4
CC1CCc2cc(F)cc3c(O)c(C(=O)NCC4CCCO4)c(=O)n1c23 (stereo not drawn),-9,1,-7
Cc1ccc(N2CCCS2(=O)=O)cc1NC(=O)NC(c1ccccc1)c1ccccc1,.,.,-9
COc1ccc(Oc2nc(-c3ccccn3)ncc2OC)cc1,-4,7,28
CCCc1nnc(NC(=O)CSc2nc3ccccc3[nH]2)s1,7,5,-20
COc1cc2c(cc1OC)C(c1cccs1)=NCC2,.,.,23
CS(=O)(=O)N1CCC(C(=O)N2CCN(c3cc(C(F)(F)F)ncn3)CC2)CC1,.,.,4
CONC=C(C=Nc1ccc(Cl)cc1)c1ncc(C(F)(F)F)cc1Cl,.,.,-2
CC1CCc2cc(F)cc3c(=O)c(C(=O)O)cn1c23 (stereo not drawn),99*,97*,6
CS(=O)(=O)N1CCC(C(=O)N2CCN(Cc3nc4ccccc4[nH]3)CC2)CC1,.,.,-18
CCCCCCCn1c2c(c(=N)c3ccccc31)CCC2,89*,25,-4
Cc1ccc(Cl)cc1S(=O)(=O)NCCc1ccc2c(c1)CCCN2C,.,.,59*
COCc1[nH]nc2c1C(c1c(F)cccc1Cl)C(C#N)=C(N)O2 (stereo not drawn),13,3,4
Cc1ccc(C2NC(=O)NC(O)(C(F)(F)F)C2C(=O)c2ccccc2)o1 (stereo not drawn),-4,1,-16
O=S(=O)(c1cccc(Br)c1)N1CCN(c2ncnc3scc(-c4ccccc4)c23)CC1,99*,98*,-2
CCOC(=O)Nc1sc2c(c1C(=O)OCC)CCC2,61,-1,-20
Cc1c(Nc2ccccc2C(=O)c2ccccc2)nc2ccccc2c1-c1ccccc1,.,.,-16
COc1ccc(Br)c(C(=O)NCC2CCN(C(=O)c3ccncc3)CC2)c1,.,.,-11
COc1ccc(C=NNc2ncc(Br)cn2)c(OC)c1,5,5,-11
SMILES,ugtP null kill,RN4220 kill,SSB-PriA inh
O=C1NCCOc2ccc(NS(=O)(=O)Cc3ccccc3Cl)cc21,.,.,-10
CCCCOc1ccc(/C=C/C(=O)OCC(=O)NC2CCS(=O)(=O)C2)cc1OCC (stereo not drawn),92*,14,-13
O=C(NCc1ccc(Br)cc1)c1ccc2c(=O)nc3c(-c4cccc(F)c4)n[nH]n3c2c1,.,.,-1
O=C(CCl)N1c2ccccc2SCC1c1ccccc1 (stereo not drawn),.,.,3
O=C(CN1C(=O)CCC1=O)N1CCN(c2nc3ccc(F)cc3s2)CC1,.,.,-2
COc1ccc(S(=O)(=O)Nc2cccc(C(=O)Nc3nnc(C4=COCCO4)o3)c2)cc1,.,.,56*
COC(=O)Cn1c(=NC(=O)c2ccc([N+](=O)[O-])s2)sc2cc(Br)ccc21,97*,99*,.
NC1CCN(c2nc3c(cc2F)c(=O)c(C(=O)O)cn3-c2ccc(F)cc2F)C1 (stereo not drawn),99*,100*,-3
O=C(Oc1c(CN2CCOCC2)cc(Cl)c2cccnc12)c1cccs1,7,7,91*!
CC(=NNC(=S)N1CCN(c2ccccn2)CC1)c1nccs1,.,.,92*
CCOC(=O)c1c(N)sc(C(O)(C(F)(F)F)C(F)(F)F)c1-c1ccc(F)cc1,1,56,1
CCCN1CCCc2cc(CCNC(=O)CC(C)(C)C)ccc21,.,.,58*
O=C(Nc1ccccc1-c1cn2ccsc2n1)c1cc(=O)[nH]c(=O)[nH]1,.,.,-6
COc1ccc(-c2nc3ccccc3[nH]2)cc1,5,2,-12
CCN(CC)c1ccc(C=NN=C(N)N)c(O)c1,-3,-2,20
COC(=O)[C@@H]1C[C@@]2(O)[C@@H](O)[C@@H](O)[C@@H](O)C[C@H]2N1Cc1cc(OC)cc(OC)c1,.,.,101*
CCCN1CCCc2cc(CCNC(=O)C(=O)Nc3ccon3)ccc21,.,.,56*
O=C(NCc1ccccn1)C1CCC(=O)N1C1CCCCC1 (stereo not drawn),0,2,104*
Cc1cc(Br)ccc1NC(=O)CC1CCCCN1S(=O)(=O)c1cccs1 (stereo not drawn),.,.,31
S=c1n(CN2CCOCC2)nc(-c2ccncc2)n1-c1ccccc1,.,.,-10
COc1cc(C=O)ccc1OCCOCCOc1ccc(Cl)cc1,5,1,-23
O=C(O)c1cn(C2CCCCC2)c2ccccc2c1=O,17,-9,-4
CSc1ccc(S(=O)(=O)Nc2c(C)cccc2C)cc1,-15,33,6
COCCN1CCCc2ccc(NS(=O)(=O)Cc3cccc(C)c3)cc21,.,.,40*
O=C(O)Cc1ccc(O)c2ncccc12,.,.,87*
SMILES,ugtP null kill,RN4220 kill,SSB-PriA inh
CCc1ccc(-c2ccc(/C=C3/SC(=S)N(CCCC(=O)O)C3=O)o2)cc1,.,.,30
O=S(=O)(NCC1CCCO1)c1ccc(F)c(Cl)c1 (stereo not drawn),.,.,-8
NC(N)=NC(=O)c1nc(Cl)c(N)nc1N,98*!,9,1
O=C(NCC(=O)N1CCC(COCc2ccc(Cl)cc2)CC1)c1ccccc1,.,.,-15
CC(C)(C)c1nnc(NCc2cccnc2)[nH]c1=O,.,.,-3
O=C(CCn1cnc2ccccc2c1=O)N1Cc2cnc(N3CCOCC3)nc2C1,.,.,11
CN=c1scc(-c2c[nH]c3ccccc23)n1C,-2,4,-1
Cc1cc(NC(=O)c2cncc(Br)c2)c2cc(Br)ccc2n1,.,.,-17
CN(CCO)c1ccc(C=NNc2ccc([N+](=O)[O-])cc2S(=O)(=O)Nc2ccccc2C(=O)O)cc1,12,-4,40*
O=C(NCCCN1CCN(c2ccccc2F)CC1)Nc1ccccc1[N+](=O)[O-],3,3,13
COc1ccc(NC(=O)C(c2cc3c(cc2[N+](=O)[O-])OCO3)N2CCN(C=O)CC2)cc1 (stereo not drawn),6,7,0
N=c1c2c(n(Cc3ccc(Cl)c(Cl)c3)c3c1CCC3)CCCC2,99*,91*,-11
O=C(Cn1c(=O)oc2cc(S(=O)(=O)N3CCCC3)ccc21)NCc1ccc(F)cc1,14,0,104*
CS(=O)(=O)c1ccc2nc(NC(=O)Cc3csc(NC(=O)NC4CCCC4)n3)sc2c1,.,.,-14
Cc1cc(=O)[nH]c(-n2nc(-c3cccs3)cc2NC(=O)Cc2cccs2)n1,.,.,6
CCOC(=O)C(C)C(C)=NNc1ccc([N+](=O)[O-])cc1[N+](=O)[O-] (stereo not drawn),1,5,67*
CO[C@@H](CNC(=O)C(=O)Nc1ccccc1SC)c1ccccc1Cl,.,.,-17
CC1CC(C)CN(c2oc(Cc3ccccc3)nc2C#N)C1 (stereo not drawn),-4,9,55*
CCOC(=O)C1CCN(c2c(C#N)cnc3ccc(Cl)cc23)CC1,.,.,-16
CN1CCCc2cc(CCNC(=O)NCc3ccccc3)ccc21,.,.,29
CN1CCN(c2c(F)cc3c(=O)c(C(=O)O)cn4c3c2OCN4C)CC1,99*,99*,8
O=[N+]([O-])c1cc(O)c2ncccc2c1,19,45,84*
CCN(CC)c1ccc(/C=N\NC(=O)C2(O)c3ccccc3-c3ccccc32)cc1,.,.,-6
Clc1cccc(Cl)c1CON=Cc1cccs1,6,2,.
O=C(NCC1CN(c2ccccc2)C(=O)O1)c1cnn2c1OCCC2 (stereo not drawn),.,.,-11

# Screening data deposited in PubChem by several laboratories.
